Drawing on PubChem BioAssay, this text covers z-score and composite z-score for nine molecules.

The nature of assay [1]: E. coli DRC41 culture turbidity changes, primary screen, E. coli filamentation inducer project, strain DRC41, OD650, 48 h (AID 1152).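 Also: E. coli MC1000 strain DRC41 lacking acrAB efflux pump and sulA.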 The following applies: E. coli DRC41 (acrAB sulA), higher = more signal, called active from +8 up or from −8 down.
Assay [2] can be described thus: small-molecule binders of probe aLefty1, primary screen, biochemical, small-molecule microarray, 635/667 nm fluorescence (AID 1153).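 Also: score merges spot fluorescence with signal-to-noise ratio from the scanned slide images.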 The conditions noted are these: higher = more signal.
Assay [3] can be described thus: PSAC antagonists in infected red cells, primary screen, cell-based, P. falciparum Indochina, OD700, 1 h (AID 1154). The conditions noted are these: P. falciparum Indochina infected RBC osmotic lysis, higher = more signal, called active from +8 up or from −8 down.
The nature of assay [4]: PSAC antagonists in infected red cells, primary screen, cell-based, P. falciparum Indochina, OD700, 2 h (AID 1155).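 Also: lysis reports solute entry through the parasite surface anion channel PSAC; channel blockers reduce lysis of infected cells.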 The conditions noted are these: P. falciparum Indochina infected erythrocytes, osmotic lysis OD700; higher = more signal, called active from +8 up or from −8 down.
The nature of assay [5]: osmotic lysis modulators in infected erythrocytes, primary screen, PSAC antagonist project, cell-based, P. falciparum Indochina, OD700, 3 h (AID 1156). The following applies: higher = more signal, called active from +8 up or from −8 down.
A short description of assay [6]: PSAC antagonists in infected red cells, primary screen, cell-based, P. falciparum Indochina, OD700, 18 h (AID 1157). The following applies: P. falciparum Indochina infected erythrocytes, osmotic lysis OD700, 18 h; higher = more signal, called active from +8 up or from −8 down.
Assay [7] in a line: modulators of S6 phosphorylation in cells, primary screen, cell-based, A549, cytoblot, luminescence, serum-stimulated (AID 1158).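 Also: serum-stimulated A549 lung adenocarcinoma cells; signal is phosphorylated S6 detected by cytoblot immunostaining with HRP secondary.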 The conditions noted are these: A549 phospho-S6 cytoblot, 5 h, higher = more signal.
The target of assay [8] is NADPH oxidase 2 (Homo sapiens) (UniProt P04839). Nature of the assay: NOX2-dependent H2O2 signal modulators, primary screen, NOX inhibitor project, cell-based, HEK293-NOX2, PMA-stimulated, Amplex Red fluorescence (AID 1159). Also: test concentration not given here. The following applies: 45 min, higher = more signal, called active from +8 up or from −8 down.
The target of assay [9] is NADPH oxidase 4 (Homo sapiens) (UniProt Q9NPH5). The experiment in a line: NOX4-dependent H2O2 signal modulators, primary screen, NOX inhibitor project, cell-based, HEK293-NOX4, tetracycline-induced, Amplex Red fluorescence (AID 1160). The following applies: 45 min, higher = more signal, called active from +8 up or from −8 down.
For assay [10], the target named is NADPH oxidase 5 (Homo sapiens) (UniProt Q96PH1). The experiment in a line: NOX5-dependent H2O2 signal modulators, primary screen, NOX inhibitor project, cell-based, HEK293-NOX5, Amplex Red fluorescence (AID 1161). The following applies: HEK293-NOX5, ionomycin, 45 min, higher = more signal.
The nature of assay [11]: A549 cell viability effects, profiling panel, calcein-AM fluorescence, 48 h, basal (AID 1162). Also: test concentration not given here. The conditions noted are these: higher = more signal.
The nature of assay [12]: adipocyte viability effects, profiling panel, cell-based, 3T3-L1 adipocytes, calcein-AM fluorescence, 48 h, basal (AID 1163). Also: test concentration not given here. The following applies: 3T3-L1 adipocytes viability, higher = more signal.
Assay [13] in a line: HepG2 cell viability effects, profiling panel, calcein-AM fluorescence, 48 h, basal (AID 1164). Also: test concentration not given here. The conditions noted are these: higher = more signal.
A short description of assay [14]: MM1S cell viability effects, profiling panel, calcein-AM fluorescence, 48 h, basal (AID 1165).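 Also: viability of MM1S multiple myeloma cells under basal unstimulated conditions; test concentration not given here.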 The conditions noted are these: higher = more signal.
Assay [15] is described as follows: basal RPMI8226 viability, no added stimulus, profiling panel, cell-based, calcein-AM fluorescence, 48 h, PK04 Diversity Set (AID 1166).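 Also: cells grown under basal conditions without added stimulus; test concentration not given here.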 The conditions noted are these: RPMI8226 myeloma viability, higher = more signal.
Assay [16] is described as follows: basal HepG2 mitochondrial membrane potential changes, profiling panel, cell-based, JC-1 fluorescence, 24 h, 100 nL compound (AID 1167). Also: test concentration not given here. The following applies: higher = more signal.
A short description of assay [17]: basal 3T3-L1 adipocyte mitochondrial potential changes, profiling panel, cell-based, JC-1 fluorescence, 3T3-L1 adipocytes, 24 h, 100 nL compound (AID 1168). Also: test concentration not given here. The conditions noted are these: JC-1 mitochondrial fluorescence, higher = more signal, called active from +8 up or from −8 down.
Assay [18] can be described thus: basal RPMI8226 mitochondrial membrane potential changes, profiling panel, cell-based, JC-1 fluorescence, 24 h, 100 nL compound (AID 1169). Also: test concentration not given here. The conditions noted are these: RPMI8226 myeloma, JC-1 mitochondrial potential fluorescence, higher = more signal.
Assay [19] can be described thus: basal MM1S mitochondrial membrane potential changes, profiling panel, cell-based, JC-1 fluorescence, 24 h, 100 nL compound (AID 1170). Also: test concentration not given here. The conditions noted are these: higher = more signal.
Assay [20] can be described thus: A549 lung cancer cell viability effects, profiling panel, resazurin fluorescence, 24 h, PK04 Diversity Set (AID 1171). Also: test concentration not given here. The following applies: higher = more signal, called active from +8 up or from −8 down. Background: The colour change of resazurin is a common sign of viable cells or microbes.

Each structure is given as a SMILES string. Activity calls are given as the source filed them.

NADPH oxidase 5 (Homo sapiens), sequence (Q96PH1 whole entry, looked up): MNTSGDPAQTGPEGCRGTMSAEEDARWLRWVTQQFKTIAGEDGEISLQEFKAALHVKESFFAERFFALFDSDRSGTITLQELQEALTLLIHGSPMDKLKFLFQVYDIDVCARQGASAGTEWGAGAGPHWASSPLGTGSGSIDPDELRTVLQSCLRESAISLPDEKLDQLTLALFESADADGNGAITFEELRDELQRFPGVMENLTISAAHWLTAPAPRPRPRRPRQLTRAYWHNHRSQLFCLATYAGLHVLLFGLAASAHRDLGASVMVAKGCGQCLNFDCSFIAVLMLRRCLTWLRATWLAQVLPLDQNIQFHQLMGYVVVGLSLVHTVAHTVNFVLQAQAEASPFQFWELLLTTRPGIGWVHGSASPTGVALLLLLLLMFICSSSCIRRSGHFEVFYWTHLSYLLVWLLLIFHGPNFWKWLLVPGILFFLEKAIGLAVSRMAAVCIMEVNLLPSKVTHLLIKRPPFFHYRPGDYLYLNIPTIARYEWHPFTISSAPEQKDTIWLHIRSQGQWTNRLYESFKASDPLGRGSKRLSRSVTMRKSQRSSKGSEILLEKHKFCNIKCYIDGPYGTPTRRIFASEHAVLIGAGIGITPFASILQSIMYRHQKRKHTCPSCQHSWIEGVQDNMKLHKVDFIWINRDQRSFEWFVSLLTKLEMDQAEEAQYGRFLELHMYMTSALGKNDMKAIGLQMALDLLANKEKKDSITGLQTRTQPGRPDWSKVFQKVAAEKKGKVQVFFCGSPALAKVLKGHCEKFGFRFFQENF
NADPH oxidase 4 (Homo sapiens), sequence (Q9NPH5 whole entry, looked up): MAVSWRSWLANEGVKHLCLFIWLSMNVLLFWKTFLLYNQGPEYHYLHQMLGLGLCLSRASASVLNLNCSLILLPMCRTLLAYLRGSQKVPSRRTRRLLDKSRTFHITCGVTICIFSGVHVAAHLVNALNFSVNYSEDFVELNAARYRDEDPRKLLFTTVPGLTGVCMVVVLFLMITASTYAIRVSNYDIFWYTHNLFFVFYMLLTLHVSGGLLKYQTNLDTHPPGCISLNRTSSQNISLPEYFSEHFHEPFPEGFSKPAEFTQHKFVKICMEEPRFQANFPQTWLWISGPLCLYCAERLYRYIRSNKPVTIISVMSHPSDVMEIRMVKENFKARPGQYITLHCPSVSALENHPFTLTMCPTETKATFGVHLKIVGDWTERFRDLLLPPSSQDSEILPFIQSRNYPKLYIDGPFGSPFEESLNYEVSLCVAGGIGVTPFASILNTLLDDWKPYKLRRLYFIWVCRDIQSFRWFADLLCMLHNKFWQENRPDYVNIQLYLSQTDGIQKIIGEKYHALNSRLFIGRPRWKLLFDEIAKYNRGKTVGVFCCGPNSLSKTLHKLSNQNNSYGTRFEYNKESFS
NADPH oxidase 2 (Homo sapiens), sequence (P04839 whole entry, looked up): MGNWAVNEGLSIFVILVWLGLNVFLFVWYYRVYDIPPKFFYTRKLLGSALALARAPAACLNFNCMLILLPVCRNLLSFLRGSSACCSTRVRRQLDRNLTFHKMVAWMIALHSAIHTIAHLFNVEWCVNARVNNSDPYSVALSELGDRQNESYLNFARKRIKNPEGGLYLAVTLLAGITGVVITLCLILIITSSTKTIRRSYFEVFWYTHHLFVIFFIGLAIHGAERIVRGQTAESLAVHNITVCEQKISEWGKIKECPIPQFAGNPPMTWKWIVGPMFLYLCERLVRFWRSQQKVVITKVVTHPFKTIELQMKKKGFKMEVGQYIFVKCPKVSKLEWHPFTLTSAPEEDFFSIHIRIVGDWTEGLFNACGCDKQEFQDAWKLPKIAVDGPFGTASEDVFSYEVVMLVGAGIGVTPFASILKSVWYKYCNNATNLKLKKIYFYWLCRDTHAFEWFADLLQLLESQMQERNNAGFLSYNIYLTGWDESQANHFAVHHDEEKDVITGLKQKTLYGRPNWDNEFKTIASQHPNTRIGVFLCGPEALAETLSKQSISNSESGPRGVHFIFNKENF

In the case of `CCCCC=C[C@@H](NC(=O)c1ccc(C(F)(F)F)cc1)c1ccccc1`, the z-score in assay [1] was -1.96 (inactive); in assay [3], 5.47 (inactive); in [4], 0.895 (inactive); in [5] it was -0.427 (inactive); in assay [6] it was 0.373 (inactive); in assay [7] it was -0.0311. The z-score in assay [8] was -1.51 (inactive); in [9], -1.37 (inactive); in assay [10], 1.1; in [11], -1.13; in assay [12] it was -1.28; in assay [13], -0.63. In addition, the z-score in assay [14] is -0.978; in assay [15] it was -2.53; in assay [16], -1.65; in assay [17], -1.12 (inactive); in assay [18], -0.169; in [19], -1.27. Also, the z-score in assay [20] is 2.14 (inactive). The composite z-score in assay [2] was -0.112.
Take `[N-]=[N+]=NCc1ccccc1C[C@]1(C(=O)N2CCOCC2)N=C(c2ccc(OCCCO)cc2)O[C@H]1c1ccccc1CN=[N+]=[N-]`: the z-score in [1] is 0.341 (inactive); in assay [3] it was 17.5 (active); in assay [4] it was 3.97 (inactive); in assay [5] it was 2.79 (inactive); in [6], 1.15 (inactive); in [7] it was 1.02. The z-score is -0.647 (inactive) in assay [8]; 0.782 (inactive) in assay [9]; 2.13 in assay [10]; 0.869 in [11]; 0.577 in assay [12]; 0.74 in assay [13]. Moreover, the z-score in [14] is -1.47; in [15] it was -2.29; in assay [16], 1.24; in [17] it was 1.04 (inactive); in assay [18], -1.18; in assay [19] it was 0.233. The z-score in assay [20] is -0.768 (inactive). The composite z-score in assay [2] came to 1.15.
In the case of `CCCCC(=C=CC[C@H](O)c1ccc(OCCO)cc1)C[C@H](O)c1ccccn1`, the z-score is 0.558 (inactive) in assay [1]; 15.4 (active) in [3]; 2.3 (inactive) in assay [4]; 1.11 (inactive) in assay [5]; 1.07 (inactive) in assay [6]; 0.433 in [7]. The z-score is 1.26 (inactive) in [8]; 0.364 (inactive) in assay [9]; -1.34 in assay [10]; 1.47 in assay [11]; -0.398 in assay [12]; 0.701 in assay [13]. For the same molecule, the z-score in assay [14] is -0.556; in [15] it was -0.585; in assay [16], -0.0776; in [17], -0.794 (inactive); in [18], -0.485; in assay [19] it was -0.603. Further, in assay [20], the z-score was 1.07 (inactive). This molecule yielded a composite z-score in [2] of -0.0536.
For the molecule `CC(C)C[C@@H]1NC(=O)[C@@H]2C[C@H](C(=O)NCCCC[N+](C)(C)C)[C@H](c3ccc(O)cc3)N2C1=O`, the z-score was -0.04 (inactive) in assay [1]; 1.32 (inactive) in assay [3]; 0.281 (inactive) in assay [4]; -0.0501 (inactive) in assay [5]; 0.449 (inactive) in assay [6]; 0.145 in assay [7]. In addition, the z-score in assay [8] is -2.33 (inactive); in assay [9], -1.4 (inactive); in assay [10] it was -2.19; in assay [11], 0.127; in assay [12], -0.302; in assay [13], -0.698. In addition, the z-score was -0.104 in [14]; -0.427 in assay [15]; -0.65 in assay [16]; -0.341 (inactive) in assay [17]; 0.496 in [18]; -0.548 in assay [19]. Further, the z-score in assay [20] was -1.18 (inactive). In [2], the composite z-score was -0.0145.
In the case of `C=C(COC)/C(=C/C[C@H](OC(=O)c1ccncc1)c1cccc(OCCO)c1)c1cnc2ccccc2c1`, the z-score in assay [1] is -0.223 (inactive); in [3] it was 9.54 (active); in [4], 0.936 (inactive); in assay [5], 0.426 (inactive); in [6], 0.431 (inactive); in [7], 0.231. Also, the z-score in assay [8] is -0.0605 (inactive); in [9] it was 0.24 (inactive); in [10], -0.3; in assay [11] it was -0.0119; in [12], 0.222; in assay [13] it was 0.596. Also, the z-score in assay [14] is -2.77; in assay [15], -0.0229; in assay [16], 0.327; in assay [17], -0.0487 (inactive); in assay [18], 0.568; in assay [19], -0.704. Further, the z-score in [20] is 0.251 (inactive). The composite z-score in assay [2] came out at 0.317.
Turning to `CC(C)C(=C=CC[C@@H](O)c1ccccc1OCCO)C[C@@H](O)c1cc(Cl)cc(Cl)c1O`, the z-score in assay [1] is -0.701 (inactive); in [3] it was 22.2 (active); in assay [4], 5.74 (inactive); in [5] it was -0.0473 (inactive); in assay [6], 1.56 (inactive); in assay [7], -0.844. In addition, the z-score in [8] is -1.79 (inactive); in [9], -1.46 (inactive); in [10], -1.8; in assay [11], -0.551; in assay [12], 0.493; in assay [13] it was -1.07. Besides, the z-score in [14] was -3.43; in assay [15], -3.96; in assay [16] it was -2.61; in assay [17], -0.00407 (inactive); in [18] it was -0.847; in [19], -1.31. Besides, in [20], the z-score was 0.0062 (inactive). Also, the composite z-score in [2] was determined as 0.0004.
For the molecule `CN(C)C(=O)[C@]1(Cc2ccccc2CN=[N+]=[N-])N=C(c2ccc(OCCCO)cc2)O[C@@H]1c1ccccc1N=[N+]=[N-]`, the z-score in assay [1] was -0.174 (inactive); in assay [3] it was 33.2 (active); in assay [4] it was 30 (active); in assay [5], 2.99 (inactive); in [6], 9.81 (active); in assay [7], -0.0847. Moreover, the z-score is -1.25 (inactive) in [8]; 0.807 (inactive) in assay [9]; -0.474 in assay [10]; -0.691 in assay [11]; 0.287 in assay [12]; -0.923 in assay [13]. Also, the z-score in assay [14] is -1.33; in assay [15], -2.16; in assay [16], 0.271; in [17] it was 2.38 (inactive); in [18] it was -0.997; in assay [19], -1.29. The z-score in assay [20] was -1.42 (inactive). In assay [2], this molecule yielded a composite z-score of 0.413.
As for `CC(=O)n1cc(C(O)C2C=CC3C(=O)N(c4ccccc4)C(=O)C3N2Nc2ccccc2F)c2ccccc21` (stereo not given), the z-score in [1] was 0.506 (inactive); in assay [3], 8 (active); in assay [4] it was 1.04 (inactive); in assay [5], 0.0784 (inactive); in [6], -0.0595 (inactive); in [7], 0.988. In addition, the z-score in assay [8] is -1.82 (inactive); in assay [9], -3.23 (inactive); in assay [10] it was -0.614; in [11], 0.512; in assay [12], 0.23; in assay [13], -0.798. Besides, the z-score in assay [14] is -0.834; in assay [15], -0.056; in assay [16] it was -0.69; in assay [17] it was -1.2 (inactive); in [18], 0.408; in assay [19], -1.41. The z-score in assay [20] was 0.423 (inactive). In addition, in assay [2], the composite z-score is -0.147.
For `C[N+](C)(C)CCCCCCNC(=O)[C@@H]1C[C@@H]2C(=O)N[C@@H](Cc3ccccc3)C(=O)N2[C@@H]1c1ccc(O)cc1`, the z-score in assay [1] is 0.38 (inactive); in [3], 3.42 (inactive); in assay [4], 0.0655 (inactive); in assay [5] it was -0.406 (inactive); in assay [6], 0.0311 (inactive); in assay [7], -0.491. The z-score in assay [8] was 0.627 (inactive); in assay [9] it was 0.203 (inactive); in [10] it was 0.0921; in assay [11], -0.428; in [12], -0.482; in assay [13], 0.223. Besides, the z-score in assay [14] is 0.337; in [15] it was -0.0064; in [16], -1.12; in assay [17] it was -0.055 (inactive); in assay [18], -0.862; in [19], -0.401. For the same molecule, the z-score in assay [20] is 0.47 (inactive). Besides, the composite z-score in assay [2] stood at 0.286.
